A selection: hits, their analogues and other compounds. The true share with any hit is near 2.3%.
CHO-K1 Ca PAM: nonselective calcium activators in parental CHO-K1 cells, primary screen, counter-screen for M1 PAM project, cell-based, Fluo-8 calcium fluorescence, full deck, 1536-well | ATP EC20; 0% at ATP EC20, 100% at ATP max | activation, % at 3 µM | actives 0.02% (n = 360,000) | AID 602247, 2012;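 active = activation above the run cutoff, the mean activation of all test compounds plus 3 SD, cut at about 40% in these data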;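 also: peak over basal fluorescence ratio in a 140 s read after ATP addition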
M1 antag: human M1 muscarinic receptor antagonists, primary screen, CHO-K1 cells, Fluo-8 calcium fluorescence, 1536-well; actives 1.3% (n = 360,000); CHO-K1 hM1, ACh EC80 antagonist; AID 588852, 2011; inhibition, % at 3 µM;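 active = percent inhibition above its own plate's cutoff, namely the mean of that plate's compound wells plus 3 SD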;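 also: peak over basal fluorescence ratio during 140 s after agonist addition; 0% = ACh EC80 plus DMSO and 100% = DMSO alone without agonist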
Target sequence (P11229 whole entry, looked up): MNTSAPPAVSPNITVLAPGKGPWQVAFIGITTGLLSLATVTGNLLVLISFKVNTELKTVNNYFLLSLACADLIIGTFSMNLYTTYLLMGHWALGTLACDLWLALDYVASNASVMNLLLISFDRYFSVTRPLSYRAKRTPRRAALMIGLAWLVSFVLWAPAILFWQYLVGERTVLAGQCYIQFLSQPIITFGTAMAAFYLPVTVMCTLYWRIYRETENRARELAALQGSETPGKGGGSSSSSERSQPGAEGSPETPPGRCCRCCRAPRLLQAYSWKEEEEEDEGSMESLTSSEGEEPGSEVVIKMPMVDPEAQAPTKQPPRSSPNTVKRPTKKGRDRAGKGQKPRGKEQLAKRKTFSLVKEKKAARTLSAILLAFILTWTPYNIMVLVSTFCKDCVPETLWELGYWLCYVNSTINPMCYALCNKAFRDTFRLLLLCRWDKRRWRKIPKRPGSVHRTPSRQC
CHO-K1 Ca ag: counter-screen for M1 agonists: effect in parental CHO-K1 cells; activation, % at 3 µM; Fluo-8 calcium fluorescence; scaled to maximal ATP response, vehicle zero; actives 0.48% (n = 360,000); in the data active = activation above about 15%;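 also: untransfected CHO-K1 host cells lacking M1 receptor as counterscreen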
CHRM1 agonist: human M1 muscarinic receptor agonists, primary screen, Fluo-8 calcium fluorescence, CHO-K1 cells, HTS; Muscarinic acetylcholine receptor M1 (Homo sapiens), P11229; CHO-K1 hM1, agonist mode; 0% DMSO, 100% acetylcholine EC100; activation, % at 3 µM; actives 0.33% (n = 360,000);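 active = activation above the run's mean compound activation plus 3 SD, cut at about 16% in these data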;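 also: peak over basal fluorescence ratio within a 140 s kinetic read after compound addition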
M1 PAM: human M1 muscarinic receptor positive allosteric modulators, primary screen, CHO-K1 cells, Fluo-8 calcium fluorescence, 1536-well | Muscarinic acetylcholine receptor M1 (Homo sapiens), P11229 | CHO-K1 hM1, ACh EC20; 0% = ACh EC20, 100% = maximal ACh | activation, % at 3 µM | actives 0.088% (n = 360,000) | AID 588819, 2011; in the data active = activation above about 19%, passing the limit was not always enough
CHO-K1 Ca antag: M1 antagonist counterscreen hit in parental CHO-K1 cells | actives 0.6% (n = 360,000) | ATP-induced calcium, Fluo-8 fluorescence | inhibition, % at 3 µM;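 active = inhibition above a per-plate cutoff, the plate's mean sample inhibition plus 3 SD, cut at about 24% in these data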;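 also: 0% = DMSO plus EC80 ATP and 100% = DMSO alone without ATP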
* hit, by the source's call; · = no result given; ! = a repeat was not active.

SMILES	CHO-K1 Ca PAM	M1 antag	CHO-K1 Ca ag	CHRM1 agonist	M1 PAM	CHO-K1 Ca antag
CCOC1=C2CN(S(=O)(=O)c3ccc(C)cc3)[C@@H](c3cccs3)C[C@H]2[C@H]2C(=O)N(c3ccccc3)C(=O)[C@H]2C1	-4	2	0	-1	3	27*
COc1cc(Cl)ccc1OCc1cc(C(=O)NCc2cc(C(C)C)no2)no1	4	-7	6	-3	3	-1
COc1ccc(-c2[nH]ncc2/C=N\NC(=O)c2cccs2)cc1OC	-16	-10	1	-2	3	3
CCCCCCCOC(=O)C[N+](C)(C)CCOC1CC2CCC1(C)C2(C)C (centres undefined)	32	11	27*	-4	5	5
CCCCOc1ccc(NC(=O)CN2CCN(Cc3ccccc3)CC2)cc1	5	5	1	-9	-6	-5
Cc1cnc(NC(=O)C2(c3ccccc3)CC2)s1	2	-1	-1	-9	-5	-13
Cc1cc(S(=O)(=O)Nc2ccc(C(=O)NCC(c3ccccc3)N(C)C)cc2)ccc1F (centres undefined)	-3	13	2	-5	-8	6
CN1CCCN(Cc2ccccc2C(F)(F)F)CC1	8	29*	0	-7	-25	-6
CCc1ccc(Nc2n[n+](-c3ccccc3)c(-c3c(Cl)cccc3Cl)s2)cc1	-3	49*	21*	19*	-26	8
NC(=O)[C@@H]1CCCN1Cc1nc(-c2cccs2)no1	4	1	0	-5	-3	6
O=C(O)CSc1ccc2ccccc2n1	7	12	0	-2	-13	-6
COc1ccc(C(=O)c2cn[nH]c2-c2cc(Cl)ccc2O)cc1	12	5	2	4	2	24*
CCCCN(C(=O)C1CCCC1)c1c(N)n(CC(C)C)c(=O)[nH]c1=O	7	-27	0	1	30*	-15
CCn1c(SCC(=O)c2c(N)n(C3CC3)c(=O)[nH]c2=O)nc2cc(S(N)(=O)=O)ccc21	6	-3	0	-2	7	-16
CC(OC(=O)c1cccc(-n2cnnn2)c1)C(=O)Nc1cccc(Cl)c1 (centres undefined)	3	-7	2	-5	1	7
COc1ccccc1N1CCN(CC(=O)Nc2ccccc2C(=O)NC(C)c2ccccc2)CC1 (centres undefined)	5	35*	6	7	-19	0
CCOC(=O)C1CCCN(C2CC(=O)N(c3cccc(C(F)(F)F)c3)C2=O)C1 (centres undefined)	17	40*	0	65*	-22	-3
COc1ccc(CN(C)C(=O)c2cc(-c3ccccc3)nc3ccc(C)cc23)c(OC)c1	12	37*	5	-3	-17	-11
COc1ccc(C2CC=C(C(C)=O)CN2S(=O)(=O)c2ccccc2)cc1 (centres undefined)	7	-7	2	-5	13	24*
NS(=O)(=O)c1ccc(NC(=O)COC(=O)c2ccc(Cl)cc2[N+](=O)[O-])cc1	-4	-17	0	-1	16	3
Cc1ccc(C)c(NC(=O)Cn2cc(C(=O)C3CC3)c3ccccc32)c1	6	-2	3	6	8	25*
CCCCOc1ncnc2c1[nH]c1ccc(F)cc12	-1	29	16*	-3	-7	28*
O=C(CSc1nnc(C2CC2)n1C1CC1)Nc1cccc(Br)c1	17	-8	1	-6	7	-12
O=C(CCCSc1nc2ccccc2[nH]1)NCc1ccccc1F	18	-11	17*	-11	8	0
CCOC(=O)c1ccc(CNCc2ccc(C)cc2)cc1	15	66*	1	-10	-24	-14
SMILES	CHO-K1 Ca PAM	M1 antag	CHO-K1 Ca ag	CHRM1 agonist	M1 PAM	CHO-K1 Ca antag
CCCCn1c2ccccc2c2nnc(SCCN3CCCCC3)nc21	-13	55*	0	-10	-28	15
O=C(Cc1ccccc1)N1CCc2ccccc21	14	-5	0	-7	8	-5
COc1cccc(-c2ncc3ccccc3c2COC(=O)CCC(=O)O)c1	8	6	1	-9	0	-10
CCCCCOc1ccc(NC(=O)C(=O)NCC2CCCN2CC)cc1 (centres undefined)	-18	8	0	-14	-14	25*
Cc1cccc(-n2nc3c(c2NC(=O)c2ccc4c(c2)OCO4)CS(=O)(=O)C3)c1C	11	-12	0	-3	10	-6
CCOc1ccc(C2C(C#N)=C(N)SC(N)=C2C#N)c(OCC)c1	13	3	7	18*	-3	-8
COc1cc(NC(=O)COc2cccc3c2OC(C)(C)C3)cc(OC)c1OC	-21	32	18*	3	-16	5
O=Cc1ccccc1OCCOc1ccccc1C=O	-4	82*	7	-14	-34	4
Cc1cc(/C=C2/NC(=O)NC2=O)c(C)n1-c1ccccn1	15	-1	0	-3	8	11
COc1ccc(N2C(=O)CSC2c2ccccc2F)c(OC)c1 (centres undefined)	1	-3	0	-9	6	-10
Cn1cc(CNCc2cnc3ccccn23)c(-c2ccc(Oc3ccccc3)cc2)n1	6	7	7	-9	-15	14
CCOC(=O)c1oc2c(C)c(O)ccc2c(=O)c1-c1nncn1-c1ccccc1	-6	0	0	1	5	31*
COc1ccc(C(=O)NCC(c2ccco2)N2CCc3ccccc32)cc1 (centres undefined)	18	-18	-1	-6	7	-11
O=C1[C@@H]2[C@@H](CN3CN(c4ccccc4)N=C(c4ccccc4)[C@@]23c2ccccc2)C(=O)N1c1ccccc1	42*	-12	1	-1	3	-30
CC(C)NCc1cc(Br)ccc1OCc1ccccc1	16	29	3	34*	-17	-8
CCN1/C(=C/C=C/c2sc3ccccc3[n+]2CC)Sc2ccccc21	1	16	5	1	-12	20
CCn1c(N2CCN(C(=S)NC)CC2)nc2ccccc21	11	-25	2	-3	0	-18
CCc1ccccc1NC(=O)N1CCc2ccccc2C1	0	-3	19*	1	4	3
